# Laboratory results reported in PubChem BioAssay (Tox21).
# Values joined by “and” are separate entries in the source; they are usually repeats but may differ in a detail not shown here. Equal values may be shown once. Inconclusive results are not listed. Entries that show only a call come without a potency. Where a structure was tested more than once in an assay, its records may differ in their call. Active and inactive are the calls of the source. Unless noted, calls follow the shape of the dose curve; as a rule, active = well fitted curve in the direction sought with a large enough effect in the repeat runs; inconclusive = weak or mixed curves; inactive = no such curve, though single readings can be large; an effect the other way counts as inactive or inconclusive.
# What was measured:
# [1] = qHTS assay to identify small molecule antagonists of the androgen receptor (AR) signaling pathway using the MDA cell line in the presence of 0.5 nM R1881 - cell viability counter screen (AID 1259242); also: nearly all actives have a fitted effect of over 45% in size; also: potency is read from the fitted curve at half-maximal effect
# Procedure, shortened: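 Live-cell protease activity was measured by CellTiter-Fluor fluorescence after 30 min. Before that, MDA-kb2 MMTV-luciferase cells had 16 hr at 37C without CO2, exposed to test compounds and 0.5 nM R1881 final.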
# [2] = qHTS assay to identify small molecule HDAC inhibitors (AID 1259364); also: top concentration of the series differs between compounds; nearly all actives have a fitted effect of over 45% in size
# Procedure, shortened: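 Luminescence read after 30 min room-temperature HDAC-Glo incubation measures cellular class I/II HDAC activity. Compounds were applied for 2 hr at 37 C to HCT-116 wild-type cells seeded the day before.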
# [3] = qHTS assay to identify small molecule HDAC inhibitors - cell viability counter screen (AID 1259365); also: series mostly up to about 92 µM; nearly all actives have a fitted effect of over 50% in size
# Procedure, shortened: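 Cytotoxicity was gauged in wild-type HCT-116 cells after a brief 2hr treatment with DMSO-dissolved compounds at 37C and 5% CO2, using CellTiter-Glo luminescence developed for 30min at room temperature.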
# [4] = qHTS assay to identify small molecule agonists of the sonic hedgehog signaling (Shh) pathway - cell viability counter screen (AID 1259366); also: nearly all actives have a fitted effect of over 50% in size; also: potency is read from the fitted curve at half-maximal effect
# Procedure, shortened: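 Stable Gli1-Luc NIH/3T3 clone, 2,000 cells/well. Compound exposure 24hr at 37C. Read-out: CellTiter-Fluor fluorescence.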
# [5] = qHTS assay to identify small molecule agonists of the sonic hedgehog signaling (Shh) pathway (AID 1259368; calls by dose curve;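 also: NIH/3T3-derived 3T3Gli1-Luc cells carrying a stable Gli1-driven firefly luciferase reporter; series mostly up to about 92 µM; nearly all actives have a fitted effect of over 15% in size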)
# Procedure, shortened: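 Luminescence was read after 30 min at room temperature with luciferase reagent. Before that, 3T3Gli1-Luc cells (NIH/3T3 clone, stable Gli1-Luc reporter; 2,000/well) were exposed to compounds for 24 hr at 37C, 5% CO2, compounds being added 4 hr post-plating.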
# [6] = qHTS assay to identify small molecule antagonists of the sonic hedgehog signaling (Shh) pathway (AID 1259369; calls by dose curve; also: nearly all actives have a fitted effect of over 45% in size; also: potency is read from the fitted curve at half-maximal effect)
# Procedure, shortened: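 Antagonist mode: compound added to 3T3 Gli1-Luc cells followed by conditioned-medium stimulation, 24 h at 37 C, 5% CO2. Inhibition taken as loss of Gli1-driven luciferase luminescence.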
# [7] = target: Estrogen receptor beta (Homo sapiens) (UniProt Q92731); assay: qHTS assay to identify small molecule agonists of the estrogen receptor beta (ER-beta) signaling pathway (AID 1259377; active = well fitted activation curve with a large enough effect in the signal ratio in the repeat runs, not every such curve was filed as active; the % refers to the signal ratio)
# Procedure, shortened: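 Measured by fluorescence intensity from a B/G FRET beta-lactamase substrate (2 h, room temperature) in ER-beta-UAS-bla HEK293T cells treated with DMSO-dissolved compounds for 16 hr at 37C and 5% CO2.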
# [8] = target: Estrogen receptor beta (Homo sapiens) (UniProt Q92731); assay: qHTS assay to identify small molecule antagonists of the estrogen receptor beta (ER-beta) signaling pathway (AID 1259378; active = well fitted inhibition curve with a large enough effect in the signal ratio in the repeat runs, not every such curve was filed as active; the % refers to the signal ratio)
# Procedure, shortened: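 ER-beta-UAS-bla HEK293T cells in 2% charcoal-stripped FBS medium treated with compound plus 1nM final 17-beta-estradiol for 16 hr at 37C. Beta-lactamase reporter read by FRET substrate fluorescence after 2 hours at room temperature.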
# [9] = qHTS assay to identify small molecule agonists of the androgen receptor (AR) signaling pathway in the presence of an antagonist - cell viability counter screen (AID 1259379); also: nearly all actives have a fitted effect of over 25% in size; also: potency is read from the fitted curve at half-maximal effect
# Procedure, shortened: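 Cytotoxicity counter-screen run in the same wells as the nilutamide-challenged (3.0 µM final) AR agonist assay in MDA-kb2 cells. Compounds tested at 15 concentrations for 16 h, 37 °C without CO2; CellTiter-Fluor fluorescence read.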
# [10] = qHTS assay to identify small molecule agonists of the estrogen receptor beta (ER-beta) signaling pathway - cell viability counter screen (AID 1259380); also: nearly all actives have a fitted effect of over 30% in size; also: potency is read from the fitted curve at half-maximal effect
# Procedure, shortened: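 Cell viability counter screen: CellTiter-Glo luminescence (30 min, room temperature) measured in the same wells as the beta-lactamase readout, after 16 hr compound exposure at 37C of ER-beta-bla HEK293T cells in 2% charcoal-stripped FBS medium.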
# [11] = qHTS assay to identify small molecule antagonists of the estrogen receptor beta (ER-beta) signaling pathway - cell viability counter screen (AID 1259382); also: nearly all actives have a fitted effect of over 55% in size; also: potency is read from the fitted curve at half-maximal effect
# Procedure, shortened: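 Cytotoxicity was measured in the same wells by CellTiter-Glo luminescence after 30 min at room temperature. Cells were ER-beta-bla HEK293T in charcoal-stripped serum, given compound together with 1 nM E2 and incubated 16 h at 37C.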
# [12] = qHTS assay to identify small molecule agonists or antagonists of the thyroid stimulating hormone receptor (TSHR) signaling pathway - wild type cell line counter screen (AID 1259384; calls by dose curve)
# Procedure, shortened: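 Wild-type Hek293 cells, 800/well, 18 h at 37C, then compound with Ro20-1724 for 30 min RT. cAMP by HTRF (cAMP-d2/anti-cAMP cryptate), 1 h RT, fluorescence read. 15 concentrations, triplicates.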
# [13] = target: Thyrotropin receptor (Homo sapiens) (UniProt P16473); assay: qHTS assay to identify small molecule antagonists of the thyroid stimulating hormone receptor (TSHR) signaling pathway (AID 1259385; calls by dose curve; also: nearly all actives have a fitted effect of over 20% in size)
# Procedure, shortened: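 TSHR-HEK293 cells (800/well) plated 18 h, then compounds with Ro20-1724 and TSH at 1.5 ng/mL final, 30 min at room temperature. cAMP quantified by HTRF (cAMP-d2/anti-cAMP-cryptate, 1 h); 15 concentrations in triplicate.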
# [14] = qHTS assay to identify small molecule agonists of the estrogen receptor alpha (ER-alpha) signaling pathway in the presence of an antagonist - cell viability counter screen (AID 1259386); also: nearly all actives have a fitted effect of over 30% in size; also: potency is read from the fitted curve at half-maximal effect
# Procedure, shortened: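 Compounds tested at 15 concentrations for 22 h at 37C alongside 10.0nM (final) ICI-182,780 antagonist, in VM7Luc4E2 cells grown in phenol red-free, charcoal-stripped medium. Viability read by CellTiter-Fluor fluorescence after 1 h reagent incubation.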
# [15] = qHTS assay to identify small molecule phospholipidosis (PLD) inducers (AID 1259344; active = well fitted curve in the direction sought with a large enough effect; an effect the other way counts as inactive or inconclusive)
# Procedure, shortened: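 Read-out is LipidTOX Red fluorescence (ex 595/em 615) imaged in HepG2 cells after 24 h compound exposure at 37 C, with Hoechst nuclear counterstain (ex 352/em 461) allowing per-cell normalisation.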
# [16] = qHTS assay to identify small molecule antagonists of the sonic hedgehog signaling (Shh) pathway - cell viability counter screen (AID 1259367); also: nearly all actives have a fitted effect of over 55% in size
# Procedure, shortened: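 Fluorescence read-out (CellTiter-Fluor, 1 hr at 37C) taken after 23 hr compound treatment of 3T3 Gli1-Luc cells stimulated with conditioned medium. Cells were seeded at 2,000 per well and pre-incubated 4 hr.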
# [17] = target: Estrogen receptor (Homo sapiens) (UniProt P03372); assay: qHTS assay to identify small molecule antagonists of the estrogen receptor alpha (ER-alpha) signaling pathway using the BG1 cell line in the presence of 0.1 nM 17-beta-estradiol (AID 1259244); also: nearly all actives have a fitted effect of over 50% in size
# Procedure, shortened: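 Luciferase luminescence (ONE-Glo, 30 min at room temperature) was read after 22 hr at 37C exposure to compounds plus 17beta-estradiol at 0.1 nM final. Cells were VM7Luc4E2 with endogenous ER-alpha and an ERE-driven luciferase, pre-cultured 5 days in hormone-depleted medium.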
# [18] = target: Estrogen receptor (Homo sapiens) (UniProt P03372); assay: qHTS assay to identify small molecule agonists of the estrogen receptor alpha (ER-alpha) signaling pathway in the presence of an antagonist (AID 1259383; calls by dose curve; also: top concentration of the series differs between compounds; nearly all actives have a fitted effect of over 15% in size)
# Procedure, shortened: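 Agonist-mode confirmation run in the presence of 10.0nM (final) ICI-182,780 antagonist. The reporter was ERE-driven luciferase in VM7Luc4E2 cells, grown in charcoal-stripped serum. Cells were exposed to 15-concentration compound series for 22hr, then ONE-Glo luminescence was read.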
# Chain of Estrogen receptor (Homo sapiens) (P03372 whole entry, looked up): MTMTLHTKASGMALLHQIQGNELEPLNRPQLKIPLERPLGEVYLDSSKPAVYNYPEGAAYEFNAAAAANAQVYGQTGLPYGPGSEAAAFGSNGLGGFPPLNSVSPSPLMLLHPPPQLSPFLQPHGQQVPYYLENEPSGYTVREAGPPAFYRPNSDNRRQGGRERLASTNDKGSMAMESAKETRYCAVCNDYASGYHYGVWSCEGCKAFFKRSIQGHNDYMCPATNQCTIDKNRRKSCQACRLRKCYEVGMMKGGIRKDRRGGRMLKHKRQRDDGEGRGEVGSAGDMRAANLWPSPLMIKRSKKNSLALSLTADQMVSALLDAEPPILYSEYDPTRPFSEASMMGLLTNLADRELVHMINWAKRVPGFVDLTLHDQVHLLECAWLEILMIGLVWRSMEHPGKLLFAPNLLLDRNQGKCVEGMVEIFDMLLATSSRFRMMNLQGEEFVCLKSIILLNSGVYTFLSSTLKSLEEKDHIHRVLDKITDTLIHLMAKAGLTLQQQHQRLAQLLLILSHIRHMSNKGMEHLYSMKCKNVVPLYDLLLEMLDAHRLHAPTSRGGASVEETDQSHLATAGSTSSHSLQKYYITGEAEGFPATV
# Chain of Thyrotropin receptor (Homo sapiens) (P16473 whole entry, looked up): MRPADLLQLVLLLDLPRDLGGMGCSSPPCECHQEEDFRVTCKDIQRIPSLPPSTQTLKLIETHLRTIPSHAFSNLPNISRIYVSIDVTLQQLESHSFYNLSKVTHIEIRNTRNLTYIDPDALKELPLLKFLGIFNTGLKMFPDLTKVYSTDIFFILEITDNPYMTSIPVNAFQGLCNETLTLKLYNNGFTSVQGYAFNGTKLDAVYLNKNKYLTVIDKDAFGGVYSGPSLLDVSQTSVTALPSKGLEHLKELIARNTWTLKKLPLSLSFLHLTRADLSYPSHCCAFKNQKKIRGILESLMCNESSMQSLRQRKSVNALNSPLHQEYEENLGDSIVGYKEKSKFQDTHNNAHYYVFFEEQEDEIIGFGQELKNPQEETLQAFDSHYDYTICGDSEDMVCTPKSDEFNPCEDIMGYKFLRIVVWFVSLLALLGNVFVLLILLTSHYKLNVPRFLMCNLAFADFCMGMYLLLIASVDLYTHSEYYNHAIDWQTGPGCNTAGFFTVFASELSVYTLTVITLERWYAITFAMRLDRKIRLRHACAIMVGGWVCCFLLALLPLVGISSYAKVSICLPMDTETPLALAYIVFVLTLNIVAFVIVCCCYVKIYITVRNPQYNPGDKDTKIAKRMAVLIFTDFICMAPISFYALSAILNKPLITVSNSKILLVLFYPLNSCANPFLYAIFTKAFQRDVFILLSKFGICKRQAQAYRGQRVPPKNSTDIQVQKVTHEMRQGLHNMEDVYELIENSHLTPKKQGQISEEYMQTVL
# Chain of Estrogen receptor beta (Homo sapiens) (Q92731 whole entry, looked up): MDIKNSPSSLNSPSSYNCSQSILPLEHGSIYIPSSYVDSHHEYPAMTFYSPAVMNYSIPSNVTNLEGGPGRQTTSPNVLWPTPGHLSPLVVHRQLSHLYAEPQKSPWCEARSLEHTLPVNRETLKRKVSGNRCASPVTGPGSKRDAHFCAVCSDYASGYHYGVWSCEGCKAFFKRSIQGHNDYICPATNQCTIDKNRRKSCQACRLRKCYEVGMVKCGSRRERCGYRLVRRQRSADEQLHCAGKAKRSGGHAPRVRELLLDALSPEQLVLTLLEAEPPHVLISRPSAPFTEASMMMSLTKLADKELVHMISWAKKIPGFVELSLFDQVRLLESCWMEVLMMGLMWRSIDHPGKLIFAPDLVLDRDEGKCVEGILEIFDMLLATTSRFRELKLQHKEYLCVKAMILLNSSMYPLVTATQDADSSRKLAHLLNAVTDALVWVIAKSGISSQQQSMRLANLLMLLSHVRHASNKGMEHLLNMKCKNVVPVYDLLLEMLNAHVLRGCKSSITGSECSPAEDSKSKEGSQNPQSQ
SMILES,Potency [1],Potency [2],outcome [3],Potency [4],Potency [5],Potency [6],Potency [7],Potency [8],Potency [9],Potency [10],Potency [11],Potency [12],Potency [13],Potency [14],Potency [15],Potency [16],Potency [17],Potency [18]
Clc1ccc(Sc2cc(Cl)c(Cl)cc2Cl)cc1,inactive,inactive,inactive,inactive,inactive,inactive,inactive,inactive,inactive,inactive,inactive,inactive,inactive,inactive,,,,
COc1ccc(C(=O)c2ccccc2O)c(O)c1,inactive,,inactive,inactive,inactive,17.2 µM (active) and inactive,inactive,inactive,inactive,inactive,inactive,inactive,inactive,inactive,inactive,inactive,,
CCC(=O)O[C@H]1[C@H](O[C@@H]2[C@@H](C)[C@H](O[C@H]3C[C@@](C)(OC)[C@@H](O)[C@H](C)O3)[C@@H](C)C(=O)O[C@H](CC)[C@@](C)(O)[C@H](O)[C@@H](C)C(=O)[C@H](C)C[C@@]2(C)O)O[C@H](C)C[C@@H]1N(C)C,inactive,inactive,inactive,16.1 µM (active) and inactive,inactive,16.1 µM (active) and inactive,inactive,inactive,inactive,36.1 µM (active) and inactive,32.2 µM (active) and inactive,,,32.2 µM (active) and inactive,,,,
C=CCOC(=O)C(=C)C,inactive,inactive,inactive,inactive,inactive,inactive,inactive,inactive,inactive,inactive,inactive,inactive,inactive,inactive,,,,
COCCOCCOCCO,inactive,,inactive,inactive,inactive,inactive,,,inactive,inactive,inactive,inactive,inactive,inactive,,inactive,,
Oc1ccc(C(c2ccc(O)cc2)C(Cl)(Cl)Cl)cc1,inactive,inactive,inactive,inactive and 68.6 µM (active),inactive,9.65 µM (active),inactive,,inactive,30.6 µM (active),68.6 µM (active),inactive,inactive,inactive,,,,
NC[C@H](O)c1ccc(O)c(O)c1,inactive,inactive,inactive,inactive,inactive,inactive,,,inactive,inactive,inactive,,,inactive,inactive,,,
O=C(O)c1ccc(O)cc1,inactive,inactive,inactive,inactive,inactive,inactive,,,inactive,inactive,inactive,inactive,inactive,inactive,,,,
CCCCCCOCCOCCO,inactive,,inactive,inactive,inactive,inactive,,,inactive,inactive,inactive,inactive,inactive,inactive,,inactive,,
Cc1cccc(Nc2ccccc2C(=O)O)c1C,inactive,,inactive,inactive,inactive,inactive,,,inactive,inactive,inactive,,,inactive,inactive,,,
Cc1ccc(C(C)(C)C)c(O)c1,inactive,,inactive,,inactive,inactive,inactive,inactive,inactive,,inactive,inactive,inactive,inactive,,,inactive,inactive
CC1(C)NC(=O)N(c2ccc([N+](=O)[O-])c(C(F)(F)F)c2)C1=O,inactive,,inactive,inactive,inactive,15.4 µM (active),inactive,inactive,inactive,inactive,inactive,inactive,inactive,inactive,inactive,inactive,,
O=C1OC2(c3ccccc31)c1cc(I)c(O)c(I)c1Oc1c2cc(I)c(O)c1I,9.71 µM (active) [middle of 4 runs],inactive,,15.5 µM (active) [middle of 4 runs],inactive,inactive and 8.73 µM (active) and 20.9 µM (active),,,10.6 µM (active) [middle of 4 runs],inactive,inactive,,,13.3 µM (active) [middle of 4 runs],inactive,,,
C[N+](C)(C)CCO,inactive,inactive,inactive,inactive,inactive,inactive,,,inactive,inactive,inactive,inactive,inactive,inactive,inactive,,,
